Assay outcomes from PubChem.
Hits are enriched below; roughly 7.4% of the tested compounds scored in any of these assays.
NPC1 prom act: NPC1 promoter activation. Huh7 NPC1 promoter luciferase reporter, 24 h. Potency, µM (doses to about 9.22 µM), for the others: at the top dose activation, actives largely listed as activators. actives 2.4% (n = 320,000); note: % of control where 0% means no effect; nearly all actives have a fitted effect of over 60% in size
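Stable NPC1-promoter luciferase Huh7 line; cpd (DMSO) 24 h, 37 °C, 5% CO2; Amplite luciferase reagent 10 min RT; luminescence readout. qHTS format.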
KinaseGlo FLuc: Kinase-Glo luciferase inhibition (counter-screen). Q27757. Kinase-Glo luciferase, ATP luminescence, 8 min. Potency, µM (highest dose often 38.3 µM), inactives show at the top dose activity change, negative = inhibition, usual class: inhibitors. actives 0.28% (n = 200,000). AID 1379; note: % is set by controls: 0 for no effect and ±100 for the full control effect; nearly all actives have a fitted effect of over 60% in size
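Inhibition of Kinase-Glo luciferase light generation was assessed at 10 uM ATP in pH 7.2 imidazole buffer, with luminescence measured after eight minutes at ambient temperature.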
Rab9 prom act: activates the Rab9 promoter. Potency, µM (doses to about 9.22 µM), for the others: top-dose activation, negative = inhibition, actives largely listed as activators. AID 485297. Huh7 Rab9 promoter-luciferase reporter, luminescence, 24 h. actives 2.8% (n = 320,000); note: % of control where 0% means no effect; nearly all actives have a fitted effect of over 60% in size
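Measured in stably transfected Huh7 cells bearing a Rab9 promoter–luciferase construct: 24 h compound treatment at 37 °C, followed by luminescence detection.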
FLuc modulator: counter-screen for miR-21 project: firefly luciferase inhibitors or activators. P08659. purified FLuc, Km substrates, luminescence inhibition. Potency, µM (highest dose often 57.5 µM), inactives show at the highest dose activity change, negative = inhibition, most hits filed as inhibitors. actives 6.9% (n = 360,000). AID 588342;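 note: plate controls were vehicle for no effect and reference inhibitor for full effect; nearly all actives have a fitted effect of over 55% in size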
Target sequence (P08659 whole entry, looked up): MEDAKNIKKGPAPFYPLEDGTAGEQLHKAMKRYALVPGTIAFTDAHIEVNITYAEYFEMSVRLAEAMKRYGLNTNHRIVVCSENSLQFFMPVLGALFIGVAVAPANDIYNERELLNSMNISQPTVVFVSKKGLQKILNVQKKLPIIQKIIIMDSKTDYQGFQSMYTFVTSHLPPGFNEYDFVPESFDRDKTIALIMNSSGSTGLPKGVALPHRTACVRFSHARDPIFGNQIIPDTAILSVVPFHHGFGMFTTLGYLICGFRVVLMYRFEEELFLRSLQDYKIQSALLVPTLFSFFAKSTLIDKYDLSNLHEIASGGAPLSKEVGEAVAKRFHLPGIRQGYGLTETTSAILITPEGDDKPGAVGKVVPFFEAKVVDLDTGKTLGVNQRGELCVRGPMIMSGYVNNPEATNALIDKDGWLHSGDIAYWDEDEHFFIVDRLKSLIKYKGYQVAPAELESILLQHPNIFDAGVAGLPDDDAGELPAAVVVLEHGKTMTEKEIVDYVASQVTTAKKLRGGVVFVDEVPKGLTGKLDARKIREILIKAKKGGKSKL
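Biochemical qHTS of compounds, final roughly 60 µM downward over six points, against 10 nM purified firefly luciferase using Km concentrations of substrates (10 uM D-luciferin, 10 uM ATP) in Tris acetate pH 7.5 buffer; luminescence output.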
SMN2 splice enh: enhancers of SMN2 splice variant expression | HEK293 SMN2-luciferase splicing reporter, luminescence, 30-36 h | Potency, µM (series often up to 46.1 µM), for inactives: top-dose activity change, positive = activation, hits mostly activators | actives 2.8% (n = 210,000); note: % of control where 0% means no effect; nearly all actives have a fitted effect of over 55% in size
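HEK293 cells carry an SMN2 minigene-luciferase reporter in which exon 7 inclusion puts luciferase in frame. Cells were seeded at 2000 cells/well, attached for 10-12 hours, then exposed to compounds for 30-36 hours at 37C before ONE-Glo luminescence.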
ELG1 genotox: induces genotoxicity in HEK293T cells with luciferase-tagged ELG1; HEK293T ELG1-luciferase reporter, luminescence, 16 h; Potency, µM (titrated, usually from 46 µM), inactives show top-dose activity change, positive = activation, hits mostly activators; actives 1.3% (n = 330,000); note: % of control where 0% means no effect; nearly all actives have a fitted effect of over 60% in size
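Reporter readout depends on ELG1 protein level, which increases with genetic stress. After 16 hr compound exposure at 37 °C, luciferase activity was quantified using ONE-Glo.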
* hit, by the source's call; ? = inconclusive; nt = no result shown; [ ] = dose if it differs, or a comment. Calls come from the whole dose curve; as a rule, active = well fitted curve in the direction sought with a large enough effect; inconclusive = small, poorly fitted or top-dose-only effect, or another doubt; inactive = no such curve, though single readings can be large; an effect the other way counts as inactive or inconclusive. Potency is the fitted concentration of half-maximal effect.

SMILES	NPC1 prom act	KinaseGlo FLuc	Rab9 prom act	FLuc modulator	SMN2 splice enh	ELG1 genotox
O=C(Nc1cccc(-c2nn[nH]n2)c1)c1ccc(Cl)s1	-1%	nt	5%	15µM*	nt	1%
O=C(Nc1nc2ccccc2[nH]1)C12CC3CC(CC(C3)C1)C2	2µM*	-2%	2.8µM*	3.4µM*	14µM*	?
Cc1ccc2nc(-c3ccc(-c4cccc(Cl)c4)cc3)c(NCc3ccccc3)n2c1	2%	nt	-1%	?	nt	-2%
CCC(=O)Nc1ccc2c(c1)ncn2-c1ccccc1OC	2%	0%	-2%	-13%	4%	2%
O=[N+]([O-])c1ccc(O)c(/C=N/NC2=NS(=O)(=O)c3ccccc32)c1	4%	-15%	12%	8.5µM*	-9%	-4%
C/C(=N\NC(=O)c1ccccc1)c1cccc(Br)c1	?	0%	2.5µM*	13µM*	?	?
CCOc1ccc(Nc2nc(N)nc(CCl)n2)cc1	-43%	nt	-53%	3µM*	nt	10%
Cn1ccsc1=NC(=O)c1ccc(S(=O)(=O)C(F)F)cc1	?	nt	3.5µM*	?	nt	?
CC1(C)Cc2ccccc2C(N/N=C/c2cccc(F)c2)=N1	-4%	4%	-8%	-14%	-21%	-2%
O=C(c1cc2nc(-c3ccco3)cc(C(F)(F)F)n2n1)N1CCN(c2ccccc2)CC1	0%	1%	-7%	0%	3%	-21%
COc1ccccc1CNC(=O)CCCCn1c(=O)c2ccccc2n(Cc2ccccc2F)c1=O	nt	nt	nt	-4%	-4%	nt
C/C(=N\NC(=O)c1ccccn1)C12CC3CC(CC(C3)C1)C2	29%	2%	?	15µM*	9%	10%
CCS(=O)(=O)N1CCc2cc(C(=O)Nc3ccc(OC)cc3OC)ccc21	nt	nt	nt	-13%	nt	nt
C(=C/c1ccccc1)/c1ccccc1	nt	nt	nt	nt	17%	nt
Cc1ccc2nc(NC(=O)COC(=O)c3ccncc3)sc2c1	?	9%	?	8.5µM*	?	?
c1ccc(C2=NN(c3ccccc3)CC2)cc1	2.8µM*	nt	3.5µM*	3.4µM*	nt	?
c1ccc(SCc2nc3ccccc3s2)nc1	3.5µM*	nt	1.3µM*	4.8µM*	nt	?
O=C(Nc1ccc(-c2nnco2)cc1)c1ccccc1	28%	0%	15%	?	20%	?
COc1ccc(C)cc1NC(=O)CN1c2ccccc2S(=O)(=O)c2ccccc21	nt	nt	nt	-6%	nt	nt
C/C(=N\Nc1nccnc1Cl)c1ccc(O)cc1	17%	nt	15%	?	nt	12%
Cc1nc2scc(-c3ccccc3)c2c(=O)n1N=C1C=CC(=O)C=C1	23%	-7%	?	19µM*	nt	?
CC(=O)Cc1nsc(NC(=O)c2oc(-c3ccccc3Cl)cc2C)n1	-1%	1%	4%	?	5%	-1%
CN1N=C(/C=C/c2ccccc2)CCC1=O	-24%	?	?	?	?	?
O=C(NS(=O)(=O)c1ccc(F)cc1)O[C@@H]1C(=O)c2cc(Br)ccc2O[C@H]1c1ccc2c(c1)OCO2	nt	0%	nt	nt	28%	nt
CCCCC[C@H](O)/C=C/C=C\C/C=C\C/C=C\CCCC(=O)O	nt	-5%	nt	nt	-8%	nt
SMILES	NPC1 prom act	KinaseGlo FLuc	Rab9 prom act	FLuc modulator	SMN2 splice enh	ELG1 genotox
Cc1ccc(C)c(OCc2cc(C(=O)N3CCOCC3)no2)c1	23%	nt	?	21µM*	nt	?
N#C/C(=C\c1c(Oc2ccc(Br)cc2)nc2ccccn2c1=O)c1nc2ccccc2s1	nt	nt	nt	-17%	19%	nt
COc1cc(O)cc(/C=C/c2ccccc2)c1	nt	-3%	nt	nt	?	nt
COc1ccccc1OCCCCOc1ccccc1F	25%	8%	27%	13µM*	-9%	8%
CCN(c1ccc(OCC(=O)OCC(=O)c2c(N)n(C)c(=O)n(C)c2=O)cc1)S(=O)(=O)c1ccccc1	3%	0%	9%	12µM*	1%	-1%
O=C(NC1CCCCC1)c1n[nH]c2c1CCCCC2	?	nt	0.089µM*	0.38µM*	nt	?
CCCCNS(=O)(=O)c1ccc2nc(-c3cccnc3)cc(C(=O)NCCC)c2c1	nt	nt	nt	-3%	nt	nt
CCN(CC)C(=O)Oc1ccc2ccccc2c1Br	?	0%	?	19µM*	?	8%
O=C(Nc1nnc(C2CC2)s1)c1cccs1	2.8µM*	nt	3.2µM*	?	nt	?
O=C(Nc1ccc(N2CCOCC2)c(F)c1)c1cccs1	0.5µM*	nt	0.4µM*	4.3µM*	nt	6.5µM*
COc1ccc(NC(=O)Nc2nnc(-c3ccco3)s2)cc1	0.89µM*	nt	1.3µM*	?	nt	?
Cc1c(Cl)cccc1N1CCn2c1nc1c2c(=O)n(CC(=O)O)c(=O)n1C	nt	nt	nt	6%	3%	nt
CNc1nn(-c2cccc(Cl)c2)nc1N	?	-5%	?	24µM*	?	11µM*
